Hit rate of the full screen: of about 360,000 compounds, about 3,100 (0.86%) were called active.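 How the source made its calls: active means at least 50% inhibition at 5 µM, scaled per plate between neutral and stimulator controls; inactive means the rest.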 The entries come from a sample that favours actives as a whole.

The nature of this assay: inhibitors of PAF-induced NF-kB signaling, primary screen, cell-based, GFP fluorescence, uHTS (AID 588850).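 Further: PAF is a Pseudomonas aeruginosa culture filtrate used as stimulus; plate controls were PAF-stimulated DMSO wells for no effect and unstimulated DMSO wells for full effect.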 The conditions noted are these: KKLEB NF-kB-GFP reporter, GFP fluorescence overnight, at 5 µM, active compounds read high.
As for `CC(=O)c1cccc(-c2ccc(CN3C(CC(C)C)C(=O)N(Cc4cn(CC5CCCCC5)nn4)CCS3(=O)=O)cc2)c1` (stereo not given), the inhibition was 13.4% (inactive).
For the compound `COc1ccc(NC(C(=O)Nc2cccc(C(C)=O)c2)c2ccccc2)cc1` (stereo not given), the inhibition is -4.2% (inactive).
In the case of `CCN(C(=O)CSc1nnnn1-c1ccccc1OC)C1CCS(=O)(=O)C1` (stereo not given), the inhibition was 6% (inactive).
Then `CC[C@H]1CN2CCc3cc(OC)c(OC)cc3[C@@H]2C[C@@H]1C[C@H]1NCCc2cc(OC)c(OC)cc21`, with 82.5% (active).
With `NS(=O)(=O)c1cccc(NC(=O)COC(=O)c2cc([N+](=O)[O-])ccc2N2CCCC2)c1` the figure was 5.8% (inactive).
Turning to `COC(=O)/C=C\C(=O)Nc1cccc([N+](=O)[O-])c1`, the inhibition is 92.2% (active).
Then `Cn1c(SCC(=O)NC2CCCCC2)nnc1-c1ccc(N)cc1`, with 3.7% (inactive); and `COc1cc(OC)c(C(=O)NNC(=O)c2ccccc2-n2cccc2)cc1OC`, with -9.9% (inactive).
As to `O=C(Nc1cc(S(=O)(=O)N2CCCCC2)ccc1Cl)C1COc2ccccc2O1` (stereo not given), the inhibition is 24.5% (inactive).
Then `O=[N+]([O-])c1cc(Br)c(O)c(/C=N/Nc2nc3ccccc3s2)c1`, with 63.5% (active); and `Cc1ccc(C(=O)OCC(=O)NCc2cc(C)c(O)c(C)c2)cc1S(=O)(=O)N1CCCCC1`, with -0.3% (inactive).
On to `COc1ccc(CNC(=O)C(c2ccc(O)cc2)N(Cc2ccco2)C(=O)c2snc(C(N)=O)c2N)cc1` (stereo not given), for which the inhibition was 80.2% (active).
For `O=Cc1c(NCCc2cccc(F)c2)c2ccccc2[nH]c1=O`, the inhibition is 5% (inactive).
Then `NC(=S)c1ccc(C(N)=S)o1`, with 14.6% (inactive); and `CC(=O)c1ccc(N2CCN(S(=O)(=O)c3c(C)[nH]c(=O)[nH]c3=O)CC2)cc1`, with 13.2% (inactive); and `CC1(C(=O)O)CCCN(C(=O)/C=C/c2ccccc2)C1` (stereo not given), with -1.6% (inactive).
`CCOC(=O)c1ccc(S(=O)(=O)N(CCO)Cc2cc3cc(OC)c(OC)cc3[nH]c2=O)cc1`: the inhibition was -25.3% (inactive).
Then `Cc1ccccc1C(=O)Nc1cccc(-c2nnc(SCC(=O)O)n2C)c1`, with 0.8% (inactive); and `CN1c2ccc(C=O)c3c(C=O)ccc(c23)N(C)C1(C)C`, with 88% (active).
Then `Cc1cc(Br)cn2c(Cc3cccc(F)c3)c(-c3cccc(Br)c3)nc12`, with 47.6% (inactive); and `CNCC(O)c1ccc(O)c(O)c1` (stereo not given), with 12.4% (inactive); and `CN(CC(=O)NNC(=O)CNC(=O)c1ccccc1Cl)S(=O)(=O)c1ccc(Cl)cc1`, with 60.5% (active).
`O=C(COC(=O)c1ccc(Cl)nc1)NCc1ccc2c(c1)OCO2`: the inhibition is -9.2% (inactive).
With `O=C(CSCc1ccccc1)Nc1ccccc1` the figure was -2.5% (inactive).
Then `COc1ccc(NC(=O)CSCc2ccc([N+](=O)[O-])cc2)cc1OC`, with 2.8% (inactive); and `CC(=O)Oc1c(C(=O)c2nnc(C)o2)c(=O)n(Cc2ccccc2)c2ccccc12`, with 50.9% (active); and `CCCCCn1c(=O)c(C(=O)OCC)c(Cl)c2ccccc21`, with 9.9% (inactive).
Then `COCCN(C(=O)CCC(=O)Nc1nccs1)C(C(=O)NCCC(C)C)c1ccc(F)cc1` (stereo not given), with -16.8% (inactive).
For the compound `Cc1ccc(Cc2c(-c3ccccc3)nc3ccc(Cl)cn23)cc1`, the inhibition is 20.8% (inactive).
Then `CCSc1nsc(NC(=O)Nc2cccc(C(C)=O)c2)n1`, with 86.3% (active).
With `COc1cc(C(=O)NCCOC(=O)c2cccc(N(C)C)c2)cc(OC)c1OC` the figure was 3.4% (inactive).
Then `Cc1nc(N2CCC(C)CC2)c2c(C)c(C(=O)Nc3cc(F)ccc3C)sc2n1`, with 27.1% (inactive); and `CSc1ccccc1C(=O)Nc1cccc(C(C)=O)c1`, with -14.6% (inactive); and `CC(c1ccco1)N(C(=O)COc1ccccc1[N+](=O)[O-])c1ccccn1` (stereo not given), with 8.2% (inactive).
On to `CC(=O)c1ccc(-c2cnc3c(NC=O)cc(-c4cccc(NS(C)(=O)=O)c4)cn23)cc1`, for which the inhibition was 74.7% (active).
With `COc1ccc(CN2CC[C@H]3C=CC[C@@H](C(=O)N4CCOCC4)[C@H]3C2=O)cc1OC` the figure was -24.1% (inactive).
For the compound `O=C(CSc1ncnc2scc(-c3ccccc3)c12)NCc1ccc2c(c1)OCO2`, the inhibition was 13.3% (inactive).
On to `CCC(C)[C@H]1COCCS(=O)(=O)N1Cc1ccc(C)cc1` (stereo not given in full), for which the inhibition is -9.6% (inactive).
Then `CC(C)=CCN1CCN(CCCc2ccccc2)CC1CCO` (stereo not given), with 1.3% (inactive); and `CC(=O)c1cccc(NC(=S)N2CCN(S(C)(=O)=O)CC2)c1`, with -11.2% (inactive); and `Cc1ccccc1N1C(=O)C(Oc2ccc(Cl)cc2)C1CNCC1CCCO1` (stereo not given), with -17.5% (inactive).
With `CCOc1ccc2[nH]c(=O)c(CN(CCCO)S(=O)(=O)c3ccc(F)cc3)cc2c1` the figure was 2.3% (inactive).
Then `O=C(NC1(C(F)(F)F)N=C2SCCN2C1=O)c1ccco1` (stereo not given), with 3.6% (inactive); and `Cc1ccc(Cn2c(C)c3cnn(CC(=O)NCCN4CCOCC4)c(=O)c3c2C)cc1`, with -0.6% (inactive).
Regarding `Cc1ccc(S(=O)(=O)/N=C2\C=C(NS(=O)(=O)c3ccc(C)cc3)C(=O)c3ccccc32)cc1`, the inhibition is 68.9% (active).
With `CC(=O)N(CN1C(=O)C2CC=CCC2C1=O)c1cccc(Cl)c1` (stereo not given), the inhibition is -5.3% (inactive).
Then `COC(=O)c1ccc(NC(=O)c2ccccc2NS(=O)(=O)c2ccccc2)cc1`, with 59.8% (active).
On to `O=C(c1cc(COc2c(F)cccc2F)on1)N1CCSCC1`, for which the inhibition is 19% (inactive).
As for `CC(C)Cc1oc(C(=O)O)cc1CN`, the inhibition is 0.9% (inactive).
Then `CCN1C(=O)c2cccc3c(S(=O)(=O)Nc4ccccc4O)ccc1c23`, with -71.5% (inactive).
Then `CC[C@]1(O)C[C@@H]2CN(CCc3c([nH]c4ccccc34)[C@@](C(=O)OC)(c3cc4c(cc3OC)N(C)[C@H]3[C@@](O)(C(=O)OC)[C@H](OC(C)=O)[C@]5(CC)C=CCN6CC[C@]43[C@@H]65)C2)C1`, with 57.6% (active).
With `O=C(c1cnn(-c2ccc(Cl)cc2)c1)c1ccccc1O` the figure was -14.6% (inactive); with `CCCCn1c(N)c(N(CC(C)C)C(=O)c2ccc(Br)o2)c(=O)[nH]c1=O`, -29% (inactive); with `C=CCN(c1ccc(C(N)=O)cc1)S(C)(=O)=O`, -12% (inactive).
As for `FC(F)Oc1ccc(NC(=S)NCc2ccco2)cc1Cl`, the inhibition is -1.9% (inactive).
Then `COc1cccc(C(NC(C)=O)c2nc(-c3ccccc3OC)cs2)c1` (stereo not given), with -4% (inactive); and `CN(CC(=O)NCCc1ccccn1)S(=O)(=O)c1ccc(Cl)cc1`, with -8% (inactive).
Then `Cc1cc(NC(=O)CN2C(=O)NC(C)(CCc3ccccc3)C2=O)no1` (stereo not given), with -2.5% (inactive).
With `CC(C)=CC(=O)Nc1nnc(-c2ccc(F)cc2)s1` the figure was 0.2% (inactive).
For `O=C(Nn1cc(C(=O)N2CCN(c3ccccc3F)CC2)c2ccccc2c1=O)c1cnccn1`, the inhibition is -8.3% (inactive).

These data come from PubChem BioAssay AID588850 (Sanford-Burnham Center for Chemical Genomics, 2011).
